The list is not random: actives were taken first. Their share in the collection is about 0.85%.
IDH1 R132H inh: inhibitors of human mutant IDH1 R132H; IDH1-R132H enzyme, NADPH consumption, diaphorase/resazurin fluorescence; Potency, µM (titrated, usually from 76.6 µM), actives largely listed as inhibitors; 0.093% of 390,000 active; also: nearly all actives have a fitted effect of over 65% in size
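IDH1-R132H (0.5 ug/mL dispensed) in pH 7.5 Tris buffer was preincubated 30 min with compound, then given a substrate mix of 0.016 mM NADPH and 2 mM alpha-KG for 80 min at room temperature; remaining NADPH was read by diaphorase/resazurin fluorescence.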
CCT modulator: modulators of cytosolic chaperonin (CCT/TRiC) activity | purified chaperonin ATPase assay, HTRF ADP detection, 30 min | activity change, % (test concentration not listed), hits read low | 0.3% of 360,000 active | AID 651819; in the data active = activity change below about -30%
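Nucleotide hydrolysis assay: TRiC at 20–40 nM final (set by batch activity) with 10 uM ATP, 30 min at 37 °C, in presence of 76 uM compound. Detection by competitive ADP HTRF, 30 min ambient.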
GLS inhibitor: inhibitors of human glutaminase (GLS). O94925. Potency, µM (titrated, usually from 45.5 µM), hits mostly inhibitors. 0.21% of 410,000 active. AID 624170. GLS enzymatic activity, qHTS titration
Target sequence (O94925 whole entry, looked up): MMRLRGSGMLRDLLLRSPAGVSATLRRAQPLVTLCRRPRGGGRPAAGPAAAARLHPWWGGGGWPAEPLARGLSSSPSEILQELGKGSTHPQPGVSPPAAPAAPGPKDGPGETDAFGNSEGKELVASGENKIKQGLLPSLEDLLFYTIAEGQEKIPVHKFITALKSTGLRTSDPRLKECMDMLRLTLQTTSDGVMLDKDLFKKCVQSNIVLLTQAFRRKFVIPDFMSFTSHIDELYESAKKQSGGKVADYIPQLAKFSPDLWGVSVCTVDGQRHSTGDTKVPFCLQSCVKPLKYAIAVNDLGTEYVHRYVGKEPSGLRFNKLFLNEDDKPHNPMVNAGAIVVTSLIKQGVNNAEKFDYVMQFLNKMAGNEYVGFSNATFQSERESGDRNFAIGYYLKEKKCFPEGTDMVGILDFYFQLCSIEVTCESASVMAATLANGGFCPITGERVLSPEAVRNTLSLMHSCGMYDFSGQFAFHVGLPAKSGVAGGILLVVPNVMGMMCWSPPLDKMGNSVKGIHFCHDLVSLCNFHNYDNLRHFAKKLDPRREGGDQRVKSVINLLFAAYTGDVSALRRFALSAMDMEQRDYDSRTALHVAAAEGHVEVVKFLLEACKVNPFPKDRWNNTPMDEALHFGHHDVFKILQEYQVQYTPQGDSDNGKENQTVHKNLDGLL
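hKGA in 45 mM KH2PO4 (pH 8.2), 0.02% Tween-20 with compound, then 1mM L-Glutamine (stock as added) plus glutamate oxidase/HRP/Amplex red coupling mix. Fluorescence read initially and after 30 min at RT; signal change reflects glutamate formation.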
MmCpn inh: inhibitors of Methanococcus maripaludis chaperonin TRiC (MmCpn); purified Mm-Cpn ATPase, ADP Transcreener TR-FRET; AID 504842; Potency, µM (highest dose often 76.9 µM), actives largely listed as inhibitors; 0.031% of 330,000 active; also: nearly all actives have a fitted effect of over 80% in size
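ATPase read-out: TR-FRET ADP immunoassay (anti-ADP Eu cryptate vs ADP-d2), ex 320 nm, em 590/665 nm; signal drops as ADP forms. Enzyme 25 nM, ATP 10 uM, 30 min at 37°C after 10 min compound preincubation.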
Akt phos inh: blocks phosphorylation of Akt; Neuro2A IGF-stimulated pAkt S473 HTRF, 20 min; active compounds read low; activity change, % for hits at 50 µM; 0.32% of 360,000 active; in the data active = activity change below about -80%; inconclusive = mostly about -51% to -80%
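Single-point screen (50 µM final compound) in Neuro2A cells stimulated 20 min with 6 nM IGF at 37 deg C. After lysis, Ser473-phosphorylated Akt read by HTRF (ex 330 nm, em 615/665 nm) as the 665/615 ratio.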
GRP78 ERSR act: ER stress response induction in glioma; 0.02% of 420,000 active; U87-MG GRP78 promoter luciferase reporter, 16 h; Potency, µM, most hits filed as activators; also: series mostly up to about 76 µM; nearly all actives have a fitted effect of over 35% in size
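Stably transfected U87-MG glioma cells carrying a GRP78-based luciferase sensor; 16 h compound incubation. Luminescence end-point read 10 min after Bright-Glo addition at room temperature.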
Numbers stand for hits; - = inactive; ? = inconclusive; . = no result shown; ! = a repeat was not active. Unless noted, calls follow the shape of the dose curve; as a rule, active = well fitted curve in the direction sought with a large enough effect; inconclusive = small, poorly fitted or top-dose-only effect, or another doubt; inactive = no such curve, though single readings can be large; an effect the other way counts as inactive or inconclusive.

SMILES | IDH1 R132H inh | CCT modulator | GLS inhibitor | MmCpn inh | Akt phos inh | GRP78 ERSR act
CCOC(=O)N1CCN(C(=O)c2ccc(-c3ccccc3OC)nc2N2CCC(N3CCCC(CO)C3)CC2)CC1 (configuration not stated) | . | . | . | . | . | -
COc1ccc(-c2cc(C#N)nc(Cl)n2)cc1 | - | - | - | - | - | -
CCOC(=O)c1cc(-c2ccc(/C=N\n3cnnc3)o2)ccc1Cl | - | - | - | - | . | -
CCC1C(=O)NCCN1Cc1ccc2c(c1)CN(Cc1ccc(OC)cc1OC)CCO2 (configuration not stated) | . | . | . | . | . | -
CN(C)CCNC(=O)CCCNC(=O)Cn1cnc2sc3c(c2c1=O)CCCC3 | - | - | - | - | -119.3% | -
O=S(=O)(c1ccc(Oc2ccc(Br)cc2)cc1)N1CCOCC1 | - | - | - | - | -113% | -
COc1cc(=O)n2c(c1C(=O)N(C)Cc1nonc1C)CCN(Cc1cccc3ccccc13)CC2 | . | . | . | . | . | -
CCC(=O)N1CCN(c2ccc(Cl)cc2NC(=O)Cc2ccc(Cl)cc2)CC1 | - | - | - | - | -85% | -
CC(=O)Nc1sc2c(c1C#N)CCCCC2 | - | - | - | - | - | -
Cc1ccccc1NC(=O)c1cc(=O)c2ccccc2o1 | - | - | - | - | -110% | -
CN(C)c1ccc(C(=O)NCc2ccc3c(c2)OCO3)cc1 | - | - | - | - | - | -
CN(C)c1cccc(C(=O)NCc2ccc3c(c2)OCO3)c1 | - | -40 | - | - | - | -
CCCCC1NC(C(=O)O)CS1 (configuration not stated) | - | - | - | - | - | -
COc1cc(CN2CCC3(CC2)CC3C(=O)Nc2ccc3sc(C)nc3c2)ccc1F (configuration not stated) | . | . | . | . | . | -
Cn1c(SCc2cccc([N+](=O)[O-])c2)nc2ccccc2c1=O | - | -39.4 | - | - | - | -
CCCCCCn1c(C)nc2c(c1=O)c1nc3ccccc3nc1n2/N=C/c1ccco1 | - | - | - | - | -108% | -
O=C(CCc1ccc(O)c(O)c1)N/N=C/c1ccc2c(c1)OCO2 | - | - | ? | - | - | 22µM
CCOc1ccc(OCCC(=O)OCC(=O)Nc2ccc(Cl)cn2)cc1 | - | -33 | - | - | - | -
COc1cccc(-n2c(SC)nnc2C2CCN(Cc3cccc(OC)c3O)CC2)c1 | . | . | . | . | . | -
Cc1cc(=O)oc2c(CN3CCCC3)c(O)ccc12 | - | - | - | - | - | -
C/C(=C(/CCOC(=O)c1ccccc1)SS/C(CCOC(=O)c1ccccc1)=C(\C)N(C=O)Cc1cnc(C)nc1N)N(C=O)Cc1cnc(C)nc1N | . | . | - | . | . | ?
CCCN1C(=O)CC(C(=O)OC)=C1C | - | - | - | - | - | -
COc1ccccc1N1C(=O)C2CC(C)=C(C)CC2C1=O (configuration not stated) | - | - | - | - | - | -
CN(C(=O)NC1CCCCC1)[C@H]1C[C@H]2c3[nH]c4ccccc4c3CCN2C(=O)[C@H]1CO | - | -57 | - | . | - | -
Clc1ccc(CNc2ccccc2NCc2ccc(Cl)nc2)cn1 | - | - | 13µM | - | - | -
SMILES | IDH1 R132H inh | CCT modulator | GLS inhibitor | MmCpn inh | Akt phos inh | GRP78 ERSR act
CCn1nnc(NC(=O)c2ccc(C(C)(C)C)cc2)n1 | - | - | - | - | -108% | -
O=C(Nc1ccc(Cl)c(Cl)c1)c1ccccc1 | - | -49.8 | - | - | - | -
C#CCOCCOCCOCCNc1nc(N2CCN(C(=O)CCCCCCCCCCNC(=O)[C@@H](CCC(=O)O)n3cc(CCCCCN)nn3)CC2)nc(N2CCN(C(=O)CCCCCCCCCCNC(=O)[C@H]([C@@H](C)CC)n3cc(CCCCCN)nn3)CC2)n1 | - | - | ? | 44.7µM | - | -
C=CCn1c(-c2csc(-c3ccccc3)n2)n[nH]c1=S | - | - | ? | . | -106% | -
CC1CC(=O)c2cnc(Nc3cccc(C(F)(F)F)c3)nc2C1 (configuration not stated) | - | - | - | - | -103.8% | -
CC[C@@H](C)[C@H](NC(=O)Cc1c(C)c2c(cc(C)c3c(C)c(C)oc32)oc1=O)C(=O)O | - | - | - | - | - | -
Cc1cccc(NC(=O)CNCC(=O)Nc2cccc(C)c2C)c1C | - | -49.2 | - | - | - | -
CCCCNC(=O)Cn1cnc2c(cnn2-c2ccc(C)c(C)c2)c1=O | - | - | - | - | -83.7% | -
CC1CC=C2C(C#N)=C(N)C(C#N)(C#N)C(c3cccs3)C2C1 (configuration not stated) | 20.7µM | - | - | - | - | -
NS(=O)(=O)c1ccc(Cc2ncc(C(F)(F)F)cc2Cl)s1 | - | - | - | - | - | -
Cc1c(C(=O)N(C)C2CCOC2)sc2ncnc(NCC3(c4ccccc4)CCOCC3)c12 (configuration not stated) | . | . | . | . | . | -
Nc1ccc(C(=O)O)cc1 | - | - | - | - | - | -
Cc1cnc(C)c(-c2cccc3c2OC(CNC(=O)C[C@@H]2C[C@@H](C)NC(=S)N2)C3)n1 (some centres not stated) | . | . | . | . | . | -
CCCNC(=O)Nc1ccc(C)cc1C | - | -45.3 | - | - | - | -
Cc1nn(-c2ccc(F)cc2)c(C)c1CNC(=O)c1ccc(-n2cc(NC(=O)c3ccoc3)cn2)cc1 | . | . | . | . | . | -
C(=Nc1ccc(N2CCOCC2)cc1)c1c[nH]c2ccccc12 | - | - | 11.2µM | - | - | -
Cc1ncc2c(c1CNC(=O)/C=C/c1cccs1)CCN(C(=O)c1cc(C(C)C)on1)C2 | . | . | . | . | . | -
COc1ccc(-c2cccc3c2OC(CNC(=O)c2ccccc2-n2cccn2)C3)nn1 (configuration not stated) | . | . | . | . | . | -
CN1/C(=C\C=C2/C(=O)Oc3ccccc3C2=O)C(C)(C)c2ccccc21 | 37µM | - | - | - | - | -
O=C(COC(=O)c1cc(-c2cccc3ccccc23)nc2ccccc12)NC1CCS(=O)(=O)C1 (configuration not stated) | - | -111.7 | - | ? | - | -
Cc1cnc(-n2ncc(C(=O)N(C)Cc3cccc4ncccc34)c2C(C)C)nc1-c1ccc(F)cc1 | . | . | . | . | . | -
COC(=O)c1cccc(C(=O)N2CCc3c(C(=O)OC)c(OCc4ccccn4)cc(=O)n3CC2)c1 | . | . | . | . | . | -
O=C(c1cccc(F)c1)N(Cc1cc2cc3c(cc2nc1N1CCOCC1)CCC3)CC1CCCO1 (configuration not stated) | . | . | . | . | . | -
O=C(NCCOC(=O)c1ccc(C(=O)OCCNC(=O)c2cccnc2)s1)c1cccnc1 | - | -56 | - | - | - | -
O=C(N/N=C/c1cc(Cl)cc([N+](=O)[O-])c1O)NC12CC3CC(CC(C3)C1)C2 | - | - | 8.9µM | - | - | -
